From PubChem BioAssay (Tox21)
Records with an inconclusive call do not appear. A number with no mark means an inactive call. The source made the active and inactive calls. Calls come from the whole dose curve; as a rule, active = well fitted cell-killing curve with a large enough effect in the repeat runs (not every such curve was filed as active); inconclusive = weak or mixed curves, or effect the other way; inactive = no such curve, though single readings can be large or run the other way.

Test: qHTS assay to identify small molecule antagonists of the estrogen related receptor signaling pathway with the pleiotropic PPARgamma coactivator (PGC) from Tox21 10K library - cell viability counter screen (AID 1224840); note: nearly all actives have a fitted effect of over 40% in size
Details: PGC/ERR reporter cells viability, CellTiter-Fluor, 17.5 h; series mostly up to 92.4 µM; viability change, negative = cytotoxic: at the top concentration
Source text: National Center for Advancing Translational Sciences [NCATS]
NIH Chemical Genomics Center [NCGC]
U.S. Environmental Protection Agency [EPA]
National Institutes of Environmental Health Sciences [NIEHS]
National Toxicology Program [NTP]
U.S. Food and Drug Administration [FDA]
Estrogen related receptors (ERRs), the first orphan nuclear receptors discovered, play an important role in the control of cellular energy metabolism. ERRs are required for high-energy production in response to the environmental challenges. The pleiotropic PPARgamma coactivator (PGC) is a major partner of ERR and a key regulator in energy homeostasis. Together they have been implicated in the etiology of metabolic disorders such as Type 2 diabetes and metabolic syndrome. ERR-alpha was also identified as an adverse marker for breast cancer progression; ERR-alpha-positive tumors have a poor prognosis. To screen and to identify environmental compounds that perturb the ERR and PGC/ERR signaling pathways could provide valuable information for potential therapeutic or preventive measures in the treatment of metabolic disease. To differentiate true PGC/ERR antagonists or agonist from cytotoxic substances, the assay is multiplexed with cell viability assay.
Tox21 Assay Protocol Summary:
The PGC/ERR cells were dispensed at 2,000 cells/5 ul/well in 1536-well white plates using a Multidrop dispenser. After the assay plates were incubated at a 37 C/5% CO2 incubator for 6 hours, 23 nL of compounds dissolved in DMSO, positive and negative controls or DMSO only was transferred to the assay plate by a pin tool. The plates were incubated at 37 C for 17.5 hours. 1 ul/well of CellTiter-Fluor reagent was added into the assay plates using a Flying Reagent Dispenser. After 30-minute incubation at 37 C/5% CO2, the fluorescence intensity in the plates was measured using a ViewLux plate reader.
% is set by controls: 0 for no effect and ±100 for the full control effect; potency is the fitted concentration of half-maximal effect.

Structure (SMILES)	viability change, negative = cytotoxic	Potency
CC(C)(C)c1cc(CO)cc(C(C)(C)C)c1O	-10.8%	
O=C1[C@H](CC[C@H](O)c2ccc(F)cc2)[C@@H](c2ccc(O)cc2)N1c1ccc(F)cc1	-24.1% [at 42.5 µM]	
Nc1nc(N)c(-c2ccccc2)s1	-0.235% [at 42.5 µM]	
NC(N)=N/N=C/c1c(Cl)cccc1Cl	-17.4% [at 42.5 µM]	
N#Cc1c(F)cccc1F	1.8%	
CC1=CC(=O)/C(=C(/C)O)C(=O)O1	4.95%	
COCCOCCOCCOCCOC	-4.95%	
CC(=O)O[C@@H]1C(=O)O[C@@H]2[C@H]1OC(=O)[C@@H]2OC(C)=O	-0.684% [at 42.5 µM]	
CCCCCC(CO)CCC (stereo not given)	8.69%	
O=C(O)/C=C/c1cnc[nH]1	2.85%	
CN1CCN(C2=Nc3ccccc3Sc3ccc(Cl)cc32)CC1	-0.991% [at 42.5 µM]	
Nc1nc(CC(=O)O)cs1	-21.3%	
N#Cc1cc2ccccc2c2ccccc12	1.52%	
CC(Cc1cccc(C(F)(F)F)c1)NCCOC(=O)c1ccccc1 (stereo not given)	-5.04% [at 42.5 µM]	
O=C1CCCCCO1	3.27%	
O=C(O)[C@@H]1[C@H]2C[C@H]3c4[nH]c5ccccc5c4CCN3C[C@@H]2CC[C@@H]1O	6.81% [at 42.5 µM]	
CC(C)NCC(O)c1cc(O)cc(O)c1 (stereo not given)	15.9% [at 42.5 µM]	
CN(C)CC/C=C1\c2ccccc2COc2ccccc21	15.5% [at 42.5 µM]	
C#CCOC(=O)[C@@H](C)Oc1ccc(Oc2ncc(Cl)cc2F)cc1	0.44%	
C[C@@H](C1=C(CCN(C)C)Cc2ccccc21)c1ccccn1	-0.116% [at 42.5 µM]	

Structure (SMILES)	viability change, negative = cytotoxic	Potency
CC(CN)CCCN (stereo not given)	-0.556%	
O=C(CCN1CCN2CCCC2C1)N1c2ccccc2Sc2ccc(Cl)cc21 (stereo not given)	-1.3% [at 19 µM]	
C=C(C)C(=O)OC(C)C	7.39%	
Oc1ccc(Sc2ccc(O)cc2)cc1	-16%	
CC(C)c1ccc2c(C(C)C)cc(C(C)C)c(S(=O)(=O)O)c2c1	1.31%	
N[C@H]1C(O)O[C@H](CO)[C@H](O)[C@@H]1O (stereo not given in full)	11.9%	
Cc1cccc(Oc2ccccc2)c1	-25.3%	
C=CC(C)(CCC=C(C)C)OC(=O)c1ccccc1 (stereo not given)	-3.37%	
CCOc1ccc(NC(=O)CC(C)=O)cc1	-0.317%	
CC(=O)N(CC(=O)N(C)C)c1ccccc1	0.216% [at 42.5 µM]	
NC(N)=NN=C(/C=C/c1ccc([N+](=O)[O-])o1)/C=C/c1ccc([N+](=O)[O-])o1		2.98 µM (active)
CC(C)CCCC(C)CCO (stereo not given)	0.0213%	
NC(=S)N/N=C/c1cccnc1	0.226% [at 42.5 µM]	
CC(=O)/C=C/C1C(C)=CCCC1(C)C (stereo not given)	-4.54%	
CC1=CCC(C(C)C)C=C1 (stereo not given)	0.0573%	
O=C(c1ccc(O)cc1)c1ccc(O)cc1	-3.62%	
CCCOc1ccc2nc(NC(=O)OC)[nH]c2c1	-13.5% [at 42.5 µM]	
CC(=O)c1c(C)c([N+](=O)[O-])c(C(C)(C)C)c([N+](=O)[O-])c1C	-5.72%	
CCN(CC)C(C)=O	0.345%	
CCC(=O)OC(C)(C)C1CC=C(C)CC1 (stereo not given)	-6.92%	
